# In the supplement of paper PMC10681739:
# Experiments:
# RUNX1 [1] = target: RUNX1 (UniProt Q01196); test: RUNX1 binding intensity (PBM fluorescence), RUNX1 alone (arbitrary fluorescence units); higher = stronger binding; conditions: RUNX1 concentration 2 nM; ETS1 concentration 0 nM
# Method: (§1)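 Cooperative gcPBM on 36-bp genomic probes with neighbouring ETS1 and RUNX1 sites. Recombinant human RUNX1 (2 nM) was incubated alone or with ETS1 (25 nM) and detected with anti-RUNX1 antibody plus Alexa488 secondary. Values are medians over 4 replicate spots; the RUNX1+ETS1 data were normalised to the RUNX1-only data. The probes sit in constant array flanks that are not printed.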
# ETS1 [2] = target: T1, ETS1 (UniProt P14921); test: ETS1 binding intensity (PBM fluorescence) in presence of RUNX1, normalised to ETS1-only experiment (arbitrary fluorescence units); higher = stronger binding; conditions: ETS1 concentration 1 nM; RUNX1 concentration 25 nM
# T1 sequence: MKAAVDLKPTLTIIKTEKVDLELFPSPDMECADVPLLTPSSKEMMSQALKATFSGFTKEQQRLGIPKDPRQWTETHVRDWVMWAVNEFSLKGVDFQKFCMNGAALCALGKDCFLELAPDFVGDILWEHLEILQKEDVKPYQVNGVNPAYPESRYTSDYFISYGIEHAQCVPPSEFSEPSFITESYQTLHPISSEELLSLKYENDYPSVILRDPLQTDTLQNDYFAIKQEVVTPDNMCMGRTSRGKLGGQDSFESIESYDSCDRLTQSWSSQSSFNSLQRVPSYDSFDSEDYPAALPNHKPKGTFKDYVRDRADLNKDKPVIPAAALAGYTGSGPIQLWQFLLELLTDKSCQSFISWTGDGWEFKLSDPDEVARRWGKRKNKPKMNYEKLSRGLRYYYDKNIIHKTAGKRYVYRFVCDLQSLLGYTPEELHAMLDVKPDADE
# RUNX1 [3] = target: RUNX1 (UniProt Q01196); test: RUNX1 binding intensity (PBM fluorescence) in presence of ETS1, normalised to RUNX1-only experiment (arbitrary fluorescence units); higher = stronger binding; conditions: RUNX1 concentration 2 nM; ETS1 concentration 25 nM
# Method: as §1
# ETS1 [4] = target: T1, ETS1; test: ETS1 binding intensity (PBM fluorescence), ETS1 alone (arbitrary fluorescence units); higher = stronger binding; conditions: ETS1 concentration 1 nM; RUNX1 concentration 0 nM
# 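Wherever RUNX1 binding intensity (PBM fluorescence) in presence of ETS1, normalised to RUNX1-only experiment is given: Full-length recombinant human ETS1 or RUNX1 bound to double-stranded 36-bp genomic probes on microarrays, detected by protein-specific primary antibody and Alexa488 secondary, spot fluorescence as median of four replicate spots.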
# 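Wherever RUNX1 binding intensity (PBM fluorescence), RUNX1 alone is given: Full-length recombinant human RUNX1 bound to double-stranded 36-bp genomic probes on a high-density microarray, scored as Alexa488 fluorescence per spot via anti-RUNX1 antibody, median of four replicate spots.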
# Sequence of RUNX1 (Q01196 whole entry): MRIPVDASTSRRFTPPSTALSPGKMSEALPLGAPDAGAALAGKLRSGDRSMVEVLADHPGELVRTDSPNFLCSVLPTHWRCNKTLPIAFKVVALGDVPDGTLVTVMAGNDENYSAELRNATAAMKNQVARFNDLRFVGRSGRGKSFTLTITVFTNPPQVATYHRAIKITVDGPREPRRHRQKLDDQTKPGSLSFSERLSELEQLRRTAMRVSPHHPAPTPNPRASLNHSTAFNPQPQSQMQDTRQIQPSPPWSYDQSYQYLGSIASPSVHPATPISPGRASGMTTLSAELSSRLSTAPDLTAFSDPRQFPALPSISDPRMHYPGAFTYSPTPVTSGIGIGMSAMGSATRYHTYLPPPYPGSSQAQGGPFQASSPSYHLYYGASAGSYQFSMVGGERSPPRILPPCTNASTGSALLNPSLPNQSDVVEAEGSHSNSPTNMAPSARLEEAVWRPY
sequence,measurement,setting,value
GCACGCCATCGAGGAAGTGGGTTTACTGTGTATTTC,RUNX1 binding intensity,RUNX1 [1],723
same,ETS1 binding intensity,ETS1 [2],1110
same,RUNX1 binding intensity,RUNX1 [3],934
AACTAGAGCGTCATTTCCTGTGGGTACAAGTCCAGT,RUNX1 binding intensity,RUNX1 [1],842
same,ETS1 binding intensity,ETS1 [2],2400
same,RUNX1 binding intensity,RUNX1 [3],1370
AAAATTAAAGCAGGAAGTAATCAACCACATCAAATG,RUNX1 binding intensity,RUNX1 [1],761
same,ETS1 binding intensity,ETS1 [2],9610
same,RUNX1 binding intensity,RUNX1 [3],1610
GAAATGAGAGAACGGAAACCACAAGTCAAGGGGCTT,RUNX1 binding intensity,RUNX1 [1],3620
same,ETS1 binding intensity,ETS1 [2],2790
same,RUNX1 binding intensity,RUNX1 [3],4480
GGACCGGAAGTAGGTTTCTACCCGACCGCATTTTAC,RUNX1 binding intensity,RUNX1 [1],889
same,ETS1 binding intensity,ETS1 [2],43900
same,RUNX1 binding intensity,RUNX1 [3],2740
GACCAATGTAAACAAGGATGTGGGTTCTCCGGGCAC,RUNX1 binding intensity,RUNX1 [1],706
same,ETS1 binding intensity,ETS1 [2],2030
same,RUNX1 binding intensity,RUNX1 [3],928
CAAGGCACCAACGGATGTGGTATCTGGTGAGGGCTT,ETS1 binding intensity,ETS1 [4],2150
same,RUNX1 binding intensity,RUNX1 [1],846
GCACTGTAGGCAGGATGTGGGCAGGGGAAACTCAGG,ETS1 binding intensity,ETS1 [4],3720
same,RUNX1 binding intensity,RUNX1 [1],827
CAGAAAAGGCAGGAAGTGGTACAAACCACAAAAGGC,ETS1 binding intensity,ETS1 [4],5820
same,RUNX1 binding intensity,RUNX1 [1],1320
CGGGAGGGGCAGGAAGCGGACTGCGGTGGGGAAGGG,ETS1 binding intensity,ETS1 [4],2770
same,RUNX1 binding intensity,RUNX1 [1],939
GAGACAGGAAATGTAGACTTGAGTCCTGTGGTAAAC,ETS1 binding intensity,ETS1 [4],1910
same,RUNX1 binding intensity,RUNX1 [1],739
TCAGAACCAGGAAACTGAAGGCGGTTACTCCACATA,ETS1 binding intensity,ETS1 [4],526
same,RUNX1 binding intensity,RUNX1 [1],742
CCAACACGGATACAAAAAATATCTCTCTACCACACT,ETS1 binding intensity,ETS1 [4],476
TGTCCGCACCCCACTTCCGCCCCGCAGAGGGCAACG,ETS1 binding intensity,ETS1 [4],2960
same,RUNX1 binding intensity,RUNX1 [1],890
CCGCCCTCCACCGAGTTCCGGCCACAGAGCGGGCCC,ETS1 binding intensity,ETS1 [4],536
TAAATACCTCACAGGAAATTTGAGGTTGGATGAGAT,ETS1 binding intensity,ETS1 [4],2010
GCATGTTCAAAAGGATGTGGGTGCTTACCTAGTGCC,ETS1 binding intensity,ETS1 [4],956
CGGGGACCACTGTCAGGATGTGGTCACTGGAGTCAC,ETS1 binding intensity,ETS1 [4],907
same,RUNX1 binding intensity,RUNX1 [1],707
GCGCAAAGCCGGAAGGAGGGGTTTGCGGCTGGGGAG,ETS1 binding intensity,ETS1 [4],1730
same,RUNX1 binding intensity,RUNX1 [1],769
TGAGGGGCTCGCCGGGAAATGTGGTTTAGCGGCCCT,ETS1 binding intensity,ETS1 [4],564
same,RUNX1 binding intensity,RUNX1 [1],832
CAAGAGCCGGAAGTCCCTTGTGCCGCAGTCCTTCCC,ETS1 binding intensity,ETS1 [4],5720
same,RUNX1 binding intensity,RUNX1 [1],800
GGTCCAGGAAGACGTCAAGGGCTTGGTTTTGTAAAC,ETS1 binding intensity,ETS1 [4],505
AGGAGCCGGAAGTCCCGCCCACGCACCCCCCGCAGG,ETS1 binding intensity,ETS1 [4],5260
same,RUNX1 binding intensity,RUNX1 [1],857
GCCGCTGCCTCTTCCTGTGTGGTTTTTCAGGGCTTA,ETS1 binding intensity,ETS1 [4],651
same,RUNX1 binding intensity,RUNX1 [1],1050
TATGACCAGGGGAGGGAAGTGACCACAGCATATCAC,ETS1 binding intensity,ETS1 [4],466
CCGCCTCCGGAAGAATTCTCTGCGGGCATGTTGCTG,ETS1 binding intensity,ETS1 [4],736
CATCAAAAACAGAGGAAGCCACAGCAAATTGCTGCC,ETS1 binding intensity,ETS1 [4],523
CTTAGCACTTCAGCCGGAAACCACAGCATACATTTC,ETS1 binding intensity,ETS1 [4],3980
same,RUNX1 binding intensity,RUNX1 [1],1460
AGCGCCGGAAGTGTGTCTGCGTAAAACTGCGGCTCG,ETS1 binding intensity,ETS1 [4],3490
same,RUNX1 binding intensity,RUNX1 [1],740
GCACGCGCCGGGCGGAACCCACAGGCCTGGAAGCGA,ETS1 binding intensity,ETS1 [4],537
GGGGGCAGGAAGCAGTGCAGCTCCTTAACCCACTTC,ETS1 binding intensity,ETS1 [4],842
GAGATAGTCTGGAGGGGAAGTGGTTATAAGTGATAA,ETS1 binding intensity,ETS1 [4],797
ATGCGAGTCTGCTTCCTGCCACAAATCACAATTTGA,ETS1 binding intensity,ETS1 [4],665
TTGCTTTATCACTTCCTGTTTGAGGTTTATATCCAT,ETS1 binding intensity,ETS1 [4],5630
same,RUNX1 binding intensity,RUNX1 [1],1590
TGGGGAACGCTGCGGATGCTGCGGTAAACCATGCGA,ETS1 binding intensity,ETS1 [4],643
same,RUNX1 binding intensity,RUNX1 [1],1040
CTCCCACGCTCCCCTTCCGGCCCCGCAGCGCTGTGA,ETS1 binding intensity,ETS1 [4],804
GGCCTCGGCCACATCCGGGTTCCACCGCAGATTCGG,ETS1 binding intensity,ETS1 [4],1850
same,RUNX1 binding intensity,RUNX1 [1],819
AACTGGGCGGAAAGAACGGCTAACCGCAAGCTGCCG,ETS1 binding intensity,ETS1 [4],429
same,RUNX1 binding intensity,RUNX1 [1],11800
GCTGATAGAACAGGATGTGGTAAAGAAGCAGGCCAA,ETS1 binding intensity,ETS1 [4],5330
same,RUNX1 binding intensity,RUNX1 [1],824
TACCACTGAAAGGATGTGCGGGTAGAAATGAGCAAT,ETS1 binding intensity,ETS1 [4],830
GGTTTCACTTCCTGCGTTGGGCCTTGTGGCCTCCTT,ETS1 binding intensity,ETS1 [4],783
AGCGGCTCCTTCCGGCGGCGCGGGTTCCCTTCCCTC,ETS1 binding intensity,ETS1 [4],624
GTCGTGTTTGGCTTCCTGTGGGCACGCCTGCGTAGC,ETS1 binding intensity,ETS1 [4],589
CCCCGTTACGCCCATCCGGCTCCCGCATAGGGCGTC,ETS1 binding intensity,ETS1 [4],442
AGGAGTGACGAGGCGGACGTGCGGGGGCGGGGGTGT,ETS1 binding intensity,ETS1 [4],461
GAGCACATTTCCTTTTGCTTCCAGATACCACAGTGA,ETS1 binding intensity,ETS1 [4],445
ACACAAACAGGAAGTGTTTGTGGTCCCTGCCTTTAG,ETS1 binding intensity,ETS1 [4],7210
same,RUNX1 binding intensity,RUNX1 [1],748
same,ETS1 binding intensity,ETS1 [2],14500
